In the library only some 10% were active in any assay of this set; here they are far more common.
ALOX12 inhib – blocks human 12-lipoxygenase activity | purified 12-hLO, xylenol orange hydroperoxide absorbance | AID 1452 | Potency, µM (top dose mostly 57.1 µM), for the others: at the highest dose activity change, negative = inhibition, actives largely listed as inhibitors | P18054 | actives 0.12% (n = 150,000); active means well fitted inhibition curve with a large enough effect; inconclusive means small, poorly fitted or top-dose-only effect; further: potency means the concentration at half of the fitted maximal effect; nearly all actives have a fitted effect of over 55% in size
Target sequence (P18054 whole entry, looked up): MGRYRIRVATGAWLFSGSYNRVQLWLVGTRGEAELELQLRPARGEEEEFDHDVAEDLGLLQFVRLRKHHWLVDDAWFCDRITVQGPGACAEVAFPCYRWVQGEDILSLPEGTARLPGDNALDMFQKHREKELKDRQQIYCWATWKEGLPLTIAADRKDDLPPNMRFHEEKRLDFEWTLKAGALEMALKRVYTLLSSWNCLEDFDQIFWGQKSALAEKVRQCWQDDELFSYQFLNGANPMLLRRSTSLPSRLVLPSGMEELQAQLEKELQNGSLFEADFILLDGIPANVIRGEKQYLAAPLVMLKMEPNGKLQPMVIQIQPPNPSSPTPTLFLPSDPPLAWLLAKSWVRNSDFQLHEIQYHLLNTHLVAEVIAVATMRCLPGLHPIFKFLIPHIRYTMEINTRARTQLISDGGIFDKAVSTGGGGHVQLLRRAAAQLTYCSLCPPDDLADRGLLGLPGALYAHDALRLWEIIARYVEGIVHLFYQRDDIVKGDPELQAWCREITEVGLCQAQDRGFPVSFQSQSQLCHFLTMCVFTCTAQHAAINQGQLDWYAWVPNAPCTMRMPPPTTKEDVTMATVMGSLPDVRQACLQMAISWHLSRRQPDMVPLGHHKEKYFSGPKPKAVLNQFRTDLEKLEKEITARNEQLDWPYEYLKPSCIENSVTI
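150 nM 12hLO, 25 mM Hepes pH 7.0 + 0.01% Triton X-100; cpd preinc 15 min RT; 40 uM arachidonic acid, 30 min RT; Fe-XO 30 min; A573/A405 ratio as read-out.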
Lamin A splicing – modulators of lamin A splicing. HeLa LMNA splicing GFP/RFP minigene ratio, 48 h. Potency, µM (series often up to 46.1 µM), inactives show at the highest dose ratio change, negative = inhibition, most hits filed as inhibitors. actives 0.01% (n = 200,000); active means well fitted inhibition curve with a large enough effect in the signal ratio, with a control signal flat, not every such curve was filed as active; inconclusive means small, poorly fitted or top-dose-only effect, or effect the other way, or a change in a side signal; the % refers to the signal ratio; further: potency means the concentration at half of the fitted maximal effect
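S3 HeLa cells stably expressing lamin A-EGFP splicing minigene plus DsRed2, 600 cells/well, 48 h compound exposure at 37C. Laser-scanning cytometry; analysed as GFP (500-530 nm)/RFP (575-640 nm) total intensity ratio; 0.5% DMSO vehicle.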
PNC assembly inh – perinucleolar compartment assembly inhibition; actives 3.1% (n = 140,000); activity change (PNC), negative = inhibition, % at 10 µM; PC3M PTB-GFP, PNC prevalence imaging, 16 h; stronger effect = lower value;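 active means readout at or below -70, meaning at least 70% loss of cells showing the perinucleolar compartment, a nuclear body marking cancer cells; inconclusive means readout between -30 and a set limit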;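 further: plate controls were DMSO wells for no effect and camptothecin positive control wells for full effect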
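Read-out is percentage of cells bearing a perinucleolar compartment, from automated 20x imaging of fixed, Hoechst-stained PC3M PTB-GFP cells. Cells were seeded 4 h, then exposed 16 h to compound (23 nl of library stock) in duplicate plates.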
ALDH1A1 inh – ALDH1A1 (human) enzyme inhibition; actives 7.3% (n = 220,000); Purified ALDH1A1, NADH fluorescence, propionaldehyde substrate; P00352; AID 1030; Potency, µM (series often up to 75.3 µM), for the others: at the top dose activity, negative = inhibition, hits mostly inhibitors;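 further: potency means the concentration at half of the fitted maximal effect; plate controls were no enzyme wells and a reference inhibitor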
HPGD block – blocks human HPGD enzyme activity; AID 894; Potency, µM, inactives show top-dose activity change, negative = inhibition, usual class: inhibitors; P15428; purified HPGD, NADH fluorescence kinetic, PGE2 substrate; actives 4.3% (n = 150,000); further: potency means the concentration at half of the fitted maximal effect
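20 nM HPGD preincubated 15 min at room temperature with compound in 50 mM Tris-HCl pH 8, 0.01% Tween 20. Started with 1 mM NAD+ and 30 uM prostaglandin E2; NADH fluorescence (360/450 nm) read 5 times over 30-s intervals, last minus first.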
* = called active by the depositor; ? = inconclusive; nt = no result given; [ ] = dose if it differs, or a comment. Unless noted, the call rests on the fitted dose curve; in most records, active means well fitted inhibition curve with a large enough effect (not every such curve was filed as active); inconclusive means small, poorly fitted or top-dose-only effect, or another doubt; inactive means no such curve, though single readings can be large or run the other way. Unless noted, on the % scale 0 is the no-effect control and ±100 the full control effect.

SMILES	ALOX12 inhib	Lamin A splicing	PNC assembly inh	ALDH1A1 inh	HPGD block
CC1CCC2C(=O)N3C(CCC(C)C3c3ccccc3Br)C(=O)N2C1c1ccc(C#CCN(C)C)cc1 (stereo unspecified)	nt	nt	nt	3.5µM*	nt
CCC1=C2CC[C@H]3C(=O)N(CC)C(=O)[C@H]3[C@H]2[C@@]2(Cc3ccccc3)C(=O)N(CC3CC3)C(=O)N2C1=O	1%	nt	nt	0%	-9%
O=C(CSc1nc2ccccc2nc1SCC(=O)N1CCOCC1)N1CCOCC1	2%	10%	?	3%	-20%
CC1CCCC(NC(=O)CCC(=O)c2ccc(F)cc2)C1C (stereo unspecified)	nt	nt	nt	16µM*	nt
CCOC(=O)c1ccc(NS(=O)(=O)c2ccc3[nH]c(=O)[nH]c3c2)cc1	0%	-10%	20	16µM*	28µM*
C=C(C)COc1ccc(-c2ncncc2Oc2ccc(OC)cc2)c(O)c1	-20%	11%	15	20µM*	18µM*
CC(=O)NS(=O)(=O)c1ccc(NC(=O)COc2ccc(C(=O)c3ccccc3)cc2)cc1	-2%	1%	-12	10µM*	25µM*
Cc1nn2c(C(F)(F)F)cc(-c3ccc(Cl)cc3)nc2c1C(=O)N1CCOCC1	4%	-4%	?	11µM*	?
Cc1nn(Cc2ccccc2)c(C)c1NC(=O)CSc1nnc(-c2cc(Cl)ccc2O)n1C	-16%	0%	-14	?	28µM*
O=C(O)c1cccc(Cl)c1Cl	4%	nt	nt	4%	-9%
O=C(Nc1nnc(-c2ccncc2)s1)C1CCCO1 (stereo unspecified)	-2%	-13%	?	?	?
Cc1ccc2nc(SCC(=O)c3ccc(Cl)s3)[nH]c2c1	-12%	0%	33	2%	-14%
C[C@H]1O[C@@H](O[C@H]2[C@@H](O)C[C@H](O[C@H]3[C@@H](O)C[C@H](O[C@H]4CC[C@@]5(C)[C@H](CC[C@@H]6[C@@H]5C[C@@H](O)[C@]5(C)[C@@H](C7=CC(=O)OC7)CC[C@]65O)C4)O[C@@H]3C)O[C@@H]2C)C[C@H](O)[C@@H]1O	2%	?	-90*	-1%	-4%
NC(=S)NNC(=O)c1cccc(Br)c1	nt	nt	nt	-3%	nt
COc1ccc(OC)c(C2NC(=O)c3sc(=S)n(-c4ccccc4)c3N2)c1 (stereo unspecified)	-13%	-1%	4	?	?
N#CC(C#N)=NNc1ccc(S(=O)(=O)N2CCCCC2)cc1	-1%	-1%	?	?	32µM*
O=C1CC(=O)N(CCc2ccccc2)C(=O)N1CCc1ccccc1	-14%	-5%	?	-12%	-14%
Cc1onc(-c2c(F)cccc2Cl)c1C(=O)OCN1C(=O)c2ccccc2C1=O	-9%	13%	-21	3%	1.4µM*
Fc1ccccc1Nc1n[nH]c(=S)s1	nt	2%[46 µM]	nt	7.1µM*	nt
Cc1cccc(NC(=S)NNC(=O)c2csc(C(C)C)c2)c1	?	?	?	13µM*	-12%
Cn1c(-c2ccc3c(c2)OCO3)cnc1NCc1cccc(Cl)c1	-17%	-6%	7	14µM*	?
O=C(Nc1nnc(SCc2ccc(Cl)cc2)s1)c1ccco1	-5%	9%	35	1%	-16%
CCOC(=O)c1c(NC(=O)Cn2cnc([N+](=O)[O-])n2)sc2c1CCCC2	-3%	?	30	?	-17%
Cc1ccc(NC(=S)NCc2ccccc2)cc1[N+](=O)[O-]	-29%	-13%	7	-13%	13µM*
COc1ccc(-c2nc3scc(CCNS(=O)(=O)c4c(C)cc(C)cc4C)n3n2)cc1OC	nt	20%[46 µM]	nt	nt	nt
SMILES	ALOX12 inhib	Lamin A splicing	PNC assembly inh	ALDH1A1 inh	HPGD block
O=C(ON=C1CCN(S(=O)(=O)c2ccccc2)CC1)c1cccc(Cl)c1	1%	-7%	-100*	-2%	-11%
CCOc1cccc(C(=O)c2ccc(O)c(O)c2O)c1	?	nt	nt	1.6µM*	16µM*
COc1ccc(NC(=O)Cn2c(=O)oc3cc(S(=O)(=O)NCc4ccccc4)ccc32)c(OC)c1	nt	-4%[46 µM]	nt	nt	nt
C/C(CC/C(C)=N/O)=N/O	-3%[11.4 µM]	nt	nt	19%[13.5 µM]	-5%
COc1ccc2c(c1)[n+]([O-])c(/C(C)=N/NC(N)=S)c(C)[n+]2[O-]	3%[11.4 µM]	nt	nt	nt	nt
Cc1ccc(-c2noc(C3CC(=O)N(c4ccc5c(c4)OCCO5)C3)n2)cc1 (stereo unspecified)	nt	-23%[46 µM]	nt	nt	nt
CN1C(=O)/C(=C/c2ccccc2OCc2ccc(F)cc2)N(C)C1=S	-5%	?	-20	-4%	-23%
C#CCCCCCCCCCCCc1ccco1	-7%	8%	nt	20µM*	-23%
c1cncc(N=c2scc(-c3cccc4ccccc34)n2CCCn2ccnc2)c1	0%	-7%	-92*	?	-21%
O=C1NC(=S)N/C1=C/c1cc([N+](=O)[O-])ccc1O	-8%	-1%	31	5µM*	?
Cc1ccc(NCC(=O)c2ccccc2)cc1Cl	-3%	-2%	2	20µM*	-25%
O=C(CN1CCN(c2ccccn2)CC1)N1c2ccccc2Sc2ccc(C(F)(F)F)cc21	?	?	-114*	7.9µM*	-15%
Cc1cccc(CSc2nc3c(c(=O)[nH]2)C(c2cccc(O)c2)CC(=O)N3)c1 (stereo unspecified)	nt	-1%[46 µM]	nt	nt	nt
COc1cc(/C(C)=N/NC(=O)CSc2nncn2C)ccc1OCc1ccccc1Cl	-2%	3%	-8	5µM*	-22%
O=C(Cc1ccccc1)N1CCN=C1SCc1ccc([N+](=O)[O-])cc1	-2%	?	-90*	-4%	nt
O=C(Oc1ccccc1)c1cc2ccccc2o1	0%	1%	-6	-4%	-13%
CCCSC1=N/C(=C/c2ccsc2)C(=O)N1c1ccccc1	1%	?	16	14µM*	-19%
CCN(c1ccc(NC(=O)COC(=O)CCc2cc(OC)c(OC)c(OC)c2)cc1)C(C)C	nt	2%[9.22 µM]	nt	18µM*	nt
Cn1c(=O)c2nc(SCC(=O)Nc3cc(Cl)ccc3Cl)n(C)c2n(C)c1=O	nt	10%[46 µM]	nt	nt	nt
O=C(c1cccc(NS(=O)(=O)c2ccc(F)c(F)c2)c1)N1CCN(Cc2ccccc2)CC1	-5%	?	?	?	-3%
COc1ccc(CC(=O)Nc2nc3ccc(F)cc3s2)cc1S(=O)(=O)N1CCOCC1	1%	-8%	?	20µM*	-6%
Cc1ccc(CSC2=Nc3ccccc3C3=NC(CCC(=O)NCCc4ccccc4)C(=O)N23)cc1 (stereo unspecified)	nt	-15%[46 µM]	nt	nt	nt
COC(=O)c1c(NC(=O)CN2CCN(Cc3ccc4c(c3)OCO4)CC2)sc(C)c1C	-12%	?	32	13µM*	-9%
Cc1cc(C)cc(NC(=O)N2CCC(CN3CCCCCC3)CC2)c1	nt	-12%[46 µM]	nt	nt	nt
Cc1cccc(NC(=O)CSc2nc(=O)n(Cc3cccnc3)c3c2CCC3)c1C	nt	-5%[46 µM]	nt	nt	nt
O=[N+]([O-])c1ccccc1N=Nc1c(O)[nH]c2ccc(S(=O)(=O)O)cc12	0%[11.4 µM]	nt	nt	-8%[13.5 µM]	4µM*
CCCCC/C=C\C/C=C\C/C=C\C/C=C\CCCC(=O)O[C@@H](CO)COCCCCCCCCCCCCCCCC	2%	nt	nt	2%	-8%
Cc1ccc(-n2nnnc2-c2cccc(C)c2)cc1	nt	-3%[46 µM]	nt	-14%	nt
O=C(Nc1ccc(F)cc1Cl)c1ccc2c(=O)n3c(nc2c1)CCCCC3	1%	-11%	?	-10%	4%

Assay outcomes deposited in PubChem by National Center for Advancing Translational Sciences (NCATS).
